Common to all, as to test: PBM; 200 nM protein, PBS
Common to all, as to conditions: dsDNA, one strand shown

For assay [1], the target named is VAX1 (Homo sapiens, UniProt Q5SQQ9 86-172).
Assay [2] concerns the target VAX1 (Homo sapiens, UniProt Q5SQQ9 86-172, T142I).
The target of assay [3] is VAX1 (Homo sapiens, UniProt Q5SQQ9 86-172, K157R).
Chain of VAX1 (Homo sapiens, UniProt Q5SQQ9 86-172, K157R) (Q5SQQ9 86-172 K157R): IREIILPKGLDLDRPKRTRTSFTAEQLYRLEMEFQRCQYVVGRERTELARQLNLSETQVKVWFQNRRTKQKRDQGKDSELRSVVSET

Chain of VAX1 (Homo sapiens, UniProt Q5SQQ9 86-172, T142I) (Q5SQQ9 86-172 T142I): as the sequence (Q5SQQ9 86-172 K157R) above, with T57I, R72K counted along it
Chain of VAX1 (Homo sapiens, UniProt Q5SQQ9 86-172) (Q5SQQ9 86-172): as the sequence (Q5SQQ9 86-172 K157R) above, with R72K counted along it

As for CAGCGCAC, the binding signal with VAX1 [1] is 7.28 upbm affinity estimate (log intensity, higher = more binding, comparable within an allelic series); with VAX1 [2], 7.22 upbm affinity estimate (log intensity, higher = more binding, comparable within an allelic series); with VAX1 [3], 7.26 upbm affinity estimate (log intensity, higher = more binding, comparable within an allelic series).
On to ATAACGTG, for which the binding signal with VAX1 [1] was 9.01 upbm affinity estimate (log intensity, higher = more binding, comparable within an allelic series); with VAX1 [2] it was 8.66 upbm affinity estimate (log intensity, higher = more binding, comparable within an allelic series); with VAX1 [3], 8.79 upbm affinity estimate (log intensity, higher = more binding, comparable within an allelic series).
Take CGGCAAGA: the binding signal was 7.12 upbm affinity estimate (log intensity, higher = more binding, comparable within an allelic series) with VAX1 [1]; 7.22 upbm affinity estimate (log intensity, higher = more binding, comparable within an allelic series) in the assay with VAX1 [2]; 7.11 upbm affinity estimate (log intensity, higher = more binding, comparable within an allelic series) in the assay with VAX1 [3].
Turning to GATTTAGA, the binding signal in the assay with VAX1 [1] is 9.33 upbm affinity estimate (log intensity, higher = more binding, comparable within an allelic series); in the assay with VAX1 [2], 9.17 upbm affinity estimate (log intensity, higher = more binding, comparable within an allelic series); with VAX1 [3], 9.1 upbm affinity estimate (log intensity, higher = more binding, comparable within an allelic series).
AAGGTCAT: the binding signal is 9.64 upbm affinity estimate (log intensity, higher = more binding, comparable within an allelic series) in the assay with VAX1 [1]; 9.26 upbm affinity estimate (log intensity, higher = more binding, comparable within an allelic series) with VAX1 [2]; 9.4 upbm affinity estimate (log intensity, higher = more binding, comparable within an allelic series) with VAX1 [3].
Regarding AATATGCT, the binding signal in the assay with VAX1 [1] is 9.71 upbm affinity estimate (log intensity, higher = more binding, comparable within an allelic series); with VAX1 [2] it was 9.56 upbm affinity estimate (log intensity, higher = more binding, comparable within an allelic series); with VAX1 [3] it was 9.53 upbm affinity estimate (log intensity, higher = more binding, comparable within an allelic series).
CGTAATGA: the binding signal with VAX1 [1] was 12.7 upbm affinity estimate (log intensity, higher = more binding, comparable within an allelic series); in the assay with VAX1 [2] it was 12.2 upbm affinity estimate (log intensity, higher = more binding, comparable within an allelic series); with VAX1 [3] it was 12.2 upbm affinity estimate (log intensity, higher = more binding, comparable within an allelic series).
Regarding CGCGCTAG, the binding signal with VAX1 [1] was 7.18 upbm affinity estimate (log intensity, higher = more binding, comparable within an allelic series); in the assay with VAX1 [2], 7.3 upbm affinity estimate (log intensity, higher = more binding, comparable within an allelic series); in the assay with VAX1 [3], 7.16 upbm affinity estimate (log intensity, higher = more binding, comparable within an allelic series).
Take CAATCTAG: the binding signal was 9.1 upbm affinity estimate (log intensity, higher = more binding, comparable within an allelic series) with VAX1 [1]; 8.87 upbm affinity estimate (log intensity, higher = more binding, comparable within an allelic series) with VAX1 [2]; 8.9 upbm affinity estimate (log intensity, higher = more binding, comparable within an allelic series) with VAX1 [3].
With ACGCATAA, the binding signal in the assay with VAX1 [1] is 9.35 upbm affinity estimate (log intensity, higher = more binding, comparable within an allelic series); in the assay with VAX1 [2] it was 8.83 upbm affinity estimate (log intensity, higher = more binding, comparable within an allelic series); with VAX1 [3], 8.87 upbm affinity estimate (log intensity, higher = more binding, comparable within an allelic series).
Regarding CGCCGCTC, the binding signal with VAX1 [1] is 7.19 upbm affinity estimate (log intensity, higher = more binding, comparable within an allelic series); with VAX1 [2], 7.18 upbm affinity estimate (log intensity, higher = more binding, comparable within an allelic series); in the assay with VAX1 [3] it was 7.31 upbm affinity estimate (log intensity, higher = more binding, comparable within an allelic series).
For the sequence AGCCCGTG, the binding signal with VAX1 [1] was 7.01 upbm affinity estimate (log intensity, higher = more binding, comparable within an allelic series); with VAX1 [2] it was 7.09 upbm affinity estimate (log intensity, higher = more binding, comparable within an allelic series); with VAX1 [3] it was 7.28 upbm affinity estimate (log intensity, higher = more binding, comparable within an allelic series).
As to AATTGACG, the binding signal in the assay with VAX1 [1] was 10.6 upbm affinity estimate (log intensity, higher = more binding, comparable within an allelic series); in the assay with VAX1 [2] it was 10.1 upbm affinity estimate (log intensity, higher = more binding, comparable within an allelic series); with VAX1 [3], 10.2 upbm affinity estimate (log intensity, higher = more binding, comparable within an allelic series).
As to GTGATAAC, the binding signal with VAX1 [1] is 9.19 upbm affinity estimate (log intensity, higher = more binding, comparable within an allelic series); with VAX1 [2], 8.78 upbm affinity estimate (log intensity, higher = more binding, comparable within an allelic series); with VAX1 [3] it was 8.95 upbm affinity estimate (log intensity, higher = more binding, comparable within an allelic series).
For GGCTAAAC, the binding signal was 9.05 upbm affinity estimate (log intensity, higher = more binding, comparable within an allelic series) in the assay with VAX1 [1] and 8.95 upbm affinity estimate (log intensity, higher = more binding, comparable within an allelic series) in the assay with VAX1 [3].
As for GCATATGA, the binding signal was 8.94 upbm affinity estimate (log intensity, higher = more binding, comparable within an allelic series) with VAX1 [1]; 8.6 upbm affinity estimate (log intensity, higher = more binding, comparable within an allelic series) with VAX1 [2]; 8.79 upbm affinity estimate (log intensity, higher = more binding, comparable within an allelic series) in the assay with VAX1 [3].
For AGATGAGC, the binding signal is 8.9 upbm affinity estimate (log intensity, higher = more binding, comparable within an allelic series) with VAX1 [1] and 8.88 upbm affinity estimate (log intensity, higher = more binding, comparable within an allelic series) with VAX1 [3].
Regarding CGAAGCAG, the binding signal with VAX1 [1] was 6.89 upbm affinity estimate (log intensity, higher = more binding, comparable within an allelic series); with VAX1 [2] it was 7.23 upbm affinity estimate (log intensity, higher = more binding, comparable within an allelic series); with VAX1 [3] it was 7.1 upbm affinity estimate (log intensity, higher = more binding, comparable within an allelic series).
Regarding CCGGTGCC, the binding signal is 7.09 upbm affinity estimate (log intensity, higher = more binding, comparable within an allelic series) with VAX1 [1]; 7.25 upbm affinity estimate (log intensity, higher = more binding, comparable within an allelic series) with VAX1 [2]; 7.13 upbm affinity estimate (log intensity, higher = more binding, comparable within an allelic series) with VAX1 [3].
Regarding CGCGGCAC, the binding signal with VAX1 [1] is 6.77 upbm affinity estimate (log intensity, higher = more binding, comparable within an allelic series); with VAX1 [2], 7.02 upbm affinity estimate (log intensity, higher = more binding, comparable within an allelic series); with VAX1 [3] it was 7.21 upbm affinity estimate (log intensity, higher = more binding, comparable within an allelic series).
ATATGGAC: the binding signal with VAX1 [1] is 9.25 upbm affinity estimate (log intensity, higher = more binding, comparable within an allelic series); with VAX1 [2], 8.78 upbm affinity estimate (log intensity, higher = more binding, comparable within an allelic series); with VAX1 [3], 8.81 upbm affinity estimate (log intensity, higher = more binding, comparable within an allelic series).
As to GGTATACC, the binding signal was 7.63 upbm affinity estimate (log intensity, higher = more binding, comparable within an allelic series) with VAX1 [1]; 7.37 upbm affinity estimate (log intensity, higher = more binding, comparable within an allelic series) with VAX1 [2]; 7.24 upbm affinity estimate (log intensity, higher = more binding, comparable within an allelic series) in the assay with VAX1 [3].

These data come from publication PMC11006913.
